# Source: PubChem BioAssay AID1159580 (chemical genetic matrix, 2015)
# Values joined by “and” are separate entries in the source; they are usually repeats but may differ in a detail not shown here. Equal values may be shown once. The whole screen tested about 5,500 compounds, of which about 2,000 (36%) were called active. Another 18% or so got no clear call; they are omitted. Some of the results follow. Values without a mark were called inactive. Rule as the data show it: active = normalized growth mostly below about 0.91 (no sharp cut-off); inconclusive = no clear call, values can overlap the other calls; inactive = mostly above about 0.92.
# Assay: chemical genetic growth profiling, strain panel (AID 1159580);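 also: tested at 20 µM; growth read once vehicle control cultures reached saturation at 30 °C; 1 = growth at the plate median or of vehicle wells; lower values mean less growth of the strain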
# Details: S. cerevisiae deletion strains, growth OD
smiles,measurement,setting,value
CC(C)N(CCC(C(N)=O)(c1ccccc1)c1ccccn1)C(C)C (stereo not drawn),normalized growth,"locus YAL013W, strain DEP1, hits give low values",0.959
same,normalized growth,"locus YAL021C, strain ccr4, hits give low values",0.0708 (active)
same,normalized growth,"locus YAL026C, strain drs2, hits give low values",0.0629 (active)
same,normalized growth,"locus YAL030W, strain snc1, hits give low values",0.233 (active)
same,normalized growth,"locus YAL040C, strain CLN3, hits give low values",0.969 and 1.02
same,normalized growth,"locus YBL061C, strain skt5, hits give low values",0.15 (active)
same,normalized growth,"locus YBR009C, strain hhf1, hits give low values",0.103 (active)
same,normalized growth,"locus YBR021W, strain FUR4, hits give low values",0.984
same,normalized growth,"locus YBR023C, strain chs3, hits give low values",0.171 (active)
same,normalized growth,"locus YBR171W, strain sec66, hits give low values",0.0831 (active)
same,normalized growth,"locus YBR229C, strain ROT2, hits give low values",0.998
same,normalized growth,"locus YBR231C, strain swc5, hits give low values",0.0926 (active)
same,normalized growth,"locus YBR279W, strain paf1, hits give low values",0.0794 (active)
same,normalized growth,"locus YCL011C, strain gbp2, hits give low values",0.062 (active)
same,normalized growth,"locus YCL016C, strain dcc1, hits give low values",0.251 (active)
same,normalized growth,"locus YCL029C, strain bik1, hits give low values",0.963
same,normalized growth,"locus YCL061C, strain MRC1 (second series), hits give low values",0.993 and 1.01
same,normalized growth,"locus YCL061C, strain MRC1, hits give low values",0.0703 (active)
same,normalized growth,"locus YCL069W, strain vba3, hits give low values",0.0939 (active)
same,normalized growth,"locus YCR088W, strain abp1, hits give low values",0.0673 (active)
same,normalized growth,"locus YDL005C, strain med2, hits give low values",0.937
same,normalized growth,"locus YDL035C, strain GPR1, hits give low values",1.04
same,normalized growth,"locus YDL040C, strain nat1, hits give low values",0.471 (active)
same,normalized growth,"locus YDL074C, strain BRE1, hits give low values",0.976
same,normalized growth,"locus YDL101C, strain DUN1, hits give low values",0.988
same,normalized growth,"locus YDL185W, strain tfp1, hits give low values",0.971
same,normalized growth,"locus YDL192W, strain arf1, hits give low values",0.995
same,normalized growth,"locus YDR001C, strain nth1, hits give low values",0.0635 (active)
same,normalized growth,"locus YDR069C, strain doa4, hits give low values",0.0647 (active)
same,normalized growth,"locus YDR101C, strain arx1, hits give low values",0.983
same,normalized growth,"locus YDR137W, strain rgp1, hits give low values",0.0968 (active)
same,normalized growth,"locus YDR150W, strain NUM1, hits give low values",0.989 and 1 and 1.01
same,normalized growth,"locus YDR159W, strain sac3, hits give low values",0.388 (active)
same,normalized growth,"locus YDR162C, strain NBP2, hits give low values",1.01
same,normalized growth,"locus YDR195W, strain ref2",0.12 (active)
same,normalized growth,"locus YDR297W, strain sur2, hits give low values",0.0705 (active)
same,normalized growth,"locus YDR318W, strain mcm21, hits give low values",0.998
same,normalized growth,"locus YDR334W, strain swr1, hits give low values",0.0666 (active)
same,normalized growth,"locus YDR335W, strain msn5, hits give low values",0.0613 (active)
same,normalized growth,"locus YDR363W, strain ESC2, hits give low values",0.982 and 0.999
same,normalized growth,"locus YDR388W, hits give low values",0.99
same,normalized growth,"locus YDR392W, strain spt3, hits give low values",0.112 (active)
same,normalized growth,"locus YDR502C, strain sam2, hits give low values",0.992
same,normalized growth,"locus YEL003W, strain gim4, hits give low values",0.0565 (active)
same,normalized growth,"locus YEL037C, strain rad23, hits give low values",0.0584 (active)
same,normalized growth,"locus YEL061C, strain CIN8 (second series), hits give low values",0.0634 (active)
same,normalized growth,"locus YEL061C, strain CIN8, hits give low values",0.996
same,normalized growth,"locus YER002W, strain NOP16, hits give low values",0.995 and 1
same,normalized growth,"locus YER015W, strain faa2, hits give low values",0.0627 (active)
same,normalized growth,"locus YER016W, strain bim1, hits give low values",0.0943 (active)
same,normalized growth,"locus YER110C, hits give low values",0.977
same,normalized growth,"locus YER111C, strain swi4, hits give low values",0.082 (active)
same,normalized growth,"locus YER155C, strain BEM2 (second series), hits give low values",0.1 (active)
same,normalized growth,"locus YER155C, strain BEM2, hits give low values",0.989
same,normalized growth,"locus YER167W, strain BCK2, hits give low values",0.986
same,normalized growth,"locus YFR010W, strain ubp6, hits give low values",0.0698 (active)
same,normalized growth,"locus YGL078C, strain dbp3, hits give low values",0.99
same,normalized growth,"locus YGL086W, strain mad1, hits give low values",1
same,normalized growth,"locus YGL167C, strain pmr1, hits give low values",0.563 (active)
same,normalized growth,"locus YGL173C, strain kem1, hits give low values",0.114 (active)
same,normalized growth,"locus YGL227W, strain vid30, hits give low values",0.0631 (active)
same,normalized growth,"locus YGL240W, strain doc1, hits give low values",0.129 (active)
same,normalized growth,"locus YGL248W, strain PDE1, hits give low values",0.98
same,normalized growth,"locus YGL253W, strain hxk2, hits give low values",0.0581 (active)
same,normalized growth,"locus YGR078C, strain PAC10, hits give low values",0.99 and 1.04
same,normalized growth,"locus YGR135W, strain pre9, hits give low values",0.952
same,normalized growth,"locus YGR252W, strain gcn5, hits give low values",0.997
same,normalized growth,"locus YHR013C, strain ard1, hits give low values",0.114 (active)
same,normalized growth,"locus YHR027C, strain rpn1, hits give low values",0.0639 (active)
same,normalized growth,"locus YHR030C, strain SLT2, hits give low values",0.997 and 1
same,normalized growth,"locus YHR079C, strain IRE1 (second series), hits give low values",0.995
same,normalized growth,"locus YHR079C, strain IRE1, hits give low values",0.968
same,normalized growth,"locus YHR094C, strain hxt1, hits give low values",0.976
same,normalized growth,"locus YHR129C, strain ARP1, hits give low values",0.999
same,normalized growth,"locus YHR142W, strain chs7, hits give low values",0.0788 (active)
same,normalized growth,"locus YHR200W, strain rpn10, hits give low values",0.999
same,normalized growth,"locus YIL066C, strain RNR3, hits give low values",0.992
same,normalized growth,"locus YIL073C, strain SPO22, hits give low values",0.912
same,normalized growth,"locus YIL125W, strain kgd1, hits give low values",1
same,normalized growth,"locus YIR030C, strain dcg1, hits give low values",0.973
same,normalized growth,"locus YJL092W, strain hpr5, hits give low values",0.0644 (active)
same,normalized growth,"locus YJL095W, strain BCK1 (second series), hits give low values",0.17 (active)
same,normalized growth,"locus YJL095W, strain BCK1, hits give low values",0.966 and 1.01
same,normalized growth,"locus YJL115W, strain asf1, hits give low values",0.0925 (active)
same,normalized growth,"locus YJL129C, strain trk1, hits give low values",0.0869 (active)
same,normalized growth,"locus YJL134W, strain LCB3, hits give low values",0.998
same,normalized growth,"locus YJL154C, strain vps35, hits give low values",0.0659 (active)
same,normalized growth,"locus YJL164C, strain tpk1, hits give low values",0.13 (active)
same,normalized growth,"locus YJL166W, strain qcr8, hits give low values",0.0729 (active)
same,normalized growth,"locus YJL168C, strain set2, hits give low values",0.996
same,normalized growth,"locus YJL187C, strain SWE1 (second series), hits give low values",0.977
same,normalized growth,"locus YJL187C, strain SWE1, hits give low values",0.468 (active)
same,normalized growth,"locus YJR043C, strain POL32, hits give low values",1.05
